Our source for the outcome and AC50 values is PubChem BioAssay (EPA / NIEHS).

In general, AC50 refers to the midpoint of the concentration-response curve, whichever way the signal moves.

Assay [1] can be described thus: ACEA_ER_80hr: ACEA Biosciences xCELLigence Real-Time Cell Analysis on Estrogen Receptor Agonism for Proliferation (AID 2282667; active means hit-call score of the fitted dose curve at least 0.9, where 1 is the maximum). The following applies: T47D proliferation, impedance (xCELLigence), 80 h. The method in brief: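 Impedance readout (RT-CES) of T47D proliferation at 80 h post-dose; gain of signal vs DMSO baseline. Compounds: 8 conc, 1:4 serial, top 100 uM final, ≤0.5% DMSO; biological duplicate.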

For assay [2], the target named is CCAAT/enhancer-binding protein beta (Homo sapiens) (UniProt P17676). Nature of the assay: ATG_C_EBP_CIS: Attagene CIS-FACTORIAL HepG2 Assay for human CCAAT/Enhancer Binding Protein (C/EBP) beta (AID 2282927). Particulars: HepG2 Attagene cis-factorial transcription factor reporter; actives raise or lower the signal. The method in brief: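 Following a 24 h incubation with test chemical, transfected HepG2 cells yielded RNA whose reporter transcripts were quantified by RT-PCR and fluorescent capillary electrophoresis, with DMSO serving as baseline for bidirectional fitting.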

The nature of assay [3]: ATG_CMV_CIS: Attagene CIS-FACTORIAL HepG2 Assay for human CMV (Internal Marker) (AID 2282928).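 Further: endpoint acts as a background internal control marker rather than a target.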 Particulars: HepG2 CMV promoter reporter, transcription factor profiling; actives raise or lower the signal. The method in brief: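 CMV internal-marker background readout in transiently transfected HepG2 cells bearing cis-regulated reporter units. Reporter mRNA is measured 24 h after dosing by RT-PCR and capillary electrophoresis, with bidirectional fitting against DMSO.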

Assay [4] can be described thus: ATG_DR4_LXR_CIS: Attagene CIS-FACTORIAL HepG2 Assay for human Liver X Receptor (LXR), DR4 submotif (AID 2282929). The following applies: HepG2 Attagene DR4 cis-reporter, mRNA transcription; actives raise or lower the signal. The method in brief:
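Fluorescence intensity of labelled reporter cDNA fragments, separated by capillary electrophoresis, gives the signal. HepG2 cells bearing cis-regulated reporter constructs were treated 24 h; activity fitted bidirectionally relative to DMSO negative control.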

In assay [5] the target is Aryl hydrocarbon receptor (Homo sapiens) (UniProt P35869). As to the kind of experiment: ATG_Ahr_CIS: Attagene CIS-FACTORIAL HepG2 Assay for human Aryl Hydrocarbon Receptor (Ahr) (AID 2282930). The following applies: HepG2 AhR cis-factorial reporter transcription; actives raise or lower the signal. The method in brief:
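Values derive from bidirectional fitting against DMSO negative control. Underlying signal: cis-element reporter mRNA in transiently transfected HepG2, harvested 24 h post-dose and measured by RT-PCR plus capillary electrophoresis.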

Assay [6] can be described thus: ATG_AP_1_CIS: Attagene CIS-FACTORIAL HepG2 Assay for human Activator Protein 1 (AP-1) (AID 2282931). The following applies: HepG2 Attagene cis-factorial AP-1 reporter mRNA; actives raise or lower the signal. The method in brief:
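Multiplexed HepG2 reporter assay, 24 h dosing. mRNA induction detected by RT-PCR plus capillary electrophoresis. Activity fitted in both directions against DMSO.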

The nature of assay [7]: ATG_AP_2_CIS: Attagene CIS-FACTORIAL HepG2 Assay for human Activator Protein 2 (AP-2) (AID 2282932). The following applies: HepG2 AP-2 cis-reporter, Attagene transcription factor profiling; actives raise or lower the signal. The method in brief: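 HepG2 cells were transiently transfected with multiple cis-promoter reporter transcription units and dosed for 24 h. Reporter mRNA was measured by RT-PCR with capillary electrophoresis fluorescence; bidirectional fits relative to DMSO baseline.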

Assay [8] is described as follows: ATG_BRE_CIS: Attagene CIS-FACTORIAL HepG2 Assay for human Bone Morphogenetic Protein (BMP) Response Element (BRE) (AID 2282933). The following applies: HepG2 BMP response element reporter, Attagene transcription factor profiling; actives raise or lower the signal. The method in brief:
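Fluorescence-labelled reporter cDNA fragments, separated by capillary electrophoresis, gave the signal for this component of a 52-readout multiplex. HepG2 cells were transfected, exposed to chemicals for 24 h, and compared with DMSO using bidirectional fitting.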

The target in assay [9] is Transcription factor E2F1 (Homo sapiens) (UniProt Q01094). Nature of the assay: ATG_E2F_CIS: Attagene CIS-FACTORIAL HepG2 Assay for human E2F Transcription Factor 1 (AID 2282935). Particulars: HepG2 Attagene cis-reporter, E2F reporter RNA transcripts; actives raise or lower the signal. The method in brief:
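HepG2 cells transiently transfected with multiplexed cis-element reporter units, dosed for 24 h. Reporter mRNA measured by RT-PCR, 6-FAM primer-extension labeling, HpaI digestion and capillary electrophoresis; bidirectional fit versus DMSO baseline.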

Assay [10] in a line: ATG_M_61_CIS: Attagene CIS-FACTORIAL HepG2 Assay for M61 Transcription Factor (Internal Marker) (AID 2282937). The following applies: HepG2 Attagene CIS-FACTORIAL M61 internal marker reporter; actives raise or lower the signal. The method in brief: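 Endogenous transcription factor activity in HepG2 is read through transiently transfected cis-element reporter units. After 24 h dosing, RNA undergoes reverse transcription, PCR and primer extension with 6-FAM before capillary electrophoresis; DMSO-referenced bidirectional fit.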

The nature of assay [11]: ATG_EGR_CIS: Attagene CIS-FACTORIAL HepG2 Assay for human Early Growth Response 1 (EGR1) (AID 2282938). The following applies: HepG2 Attagene CIS-FACTORIAL EGR reporter mRNA; actives raise or lower the signal. The method in brief:
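Activity is taken as induction or loss of reporter mRNA versus DMSO, fitted bidirectionally. Transcripts from cis-regulated reporter units in transiently transfected HepG2 were measured after 24 h by RT-PCR with capillary electrophoresis.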

A short description of assay [12]: ATG_M_19_CIS: Attagene CIS-FACTORIAL HepG2 Assay for M19 Transcription Factor (Internal Marker) (AID 2282939). The following applies: HepG2 Attagene CIS-FACTORIAL M19 internal marker reporter; actives raise or lower the signal. The method in brief: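 HepG2, MRTU transient transfection, 24 h dosing. Total RNA → RT-PCR → 6-FAM primer extension → HpaI digest → CE fluorescence. Bidirectional curve fit, DMSO negative control.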

Assay [13] in a line: ATG_ERE_CIS: Attagene CIS-FACTORIAL HepG2 Assay for Estrogen Response Element (ERE) (AID 2282940). Particulars: HepG2 ERE cis-reporter, Attagene RNA transcript; actives raise or lower the signal. The method in brief: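 After a 24 h chemical treatment, RNA from reporter-transfected HepG2 cells is reverse-transcribed, PCR-amplified and fluorescently labelled. Fragments separated by capillary electrophoresis give reporter signal; DMSO serves as negative control.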

The nature of assay [14]: ATG_Ets_CIS: Attagene CIS-FACTORIAL HepG2 Assay for human Erythroblast Transformation Specific (ETS) (AID 2282941). Particulars: HepG2 ETS cis-reporter transcription, actives raise or lower the signal. The method in brief: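 HepG2 cells transfected with multiple cis-regulated reporter units measuring endogenous ETS-driven transcription, 24 h after dosing. Reporter mRNA quantified by RT-PCR with capillary electrophoresis; bidirectional fit relative to DMSO.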

Assay [15] has as its target Hepatocyte nuclear factor 3-beta (Homo sapiens) (UniProt Q9Y261). As to the kind of experiment: ATG_FoxA2_CIS: Attagene CIS-FACTORIAL HepG2 Assay for human Forkhead box A2 (FOXA2) (AID 2282942). Particulars: HepG2 cis-reporter transcription factor activity, 24 h; actives raise or lower the signal. The method in brief:
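Reporter transcript induction is measured by fluorescence after capillary electrophoresis of RT-PCR products from HepG2 cells exposed 24 h. Cis-regulated reporter units report endogenous factor activity; curves fitted both directions against DMSO.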

Assay [16] can be described thus: ATG_FoxO_CIS: Attagene CIS-FACTORIAL HepG2 Assay for human Forkhead box O (FoxO) (AID 2282943). Particulars: HepG2 Attagene cis-reporter, FoxO element, mRNA; actives raise or lower the signal. The method in brief:
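Values reflect reporter mRNA induction or loss in HepG2 cells 24 h post-dosing, fitted bidirectionally with DMSO as negative control and baseline. Detection used RT-PCR and fluorescence capillary electrophoresis.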

Assay [17] can be described thus: ATG_GATA_CIS: Attagene CIS-FACTORIAL HepG2 Assay for human GATA Binding Protein (AID 2282944). The following applies: HepG2 GATA cis-element reporter, Attagene multiplex mRNA; actives raise or lower the signal. The method in brief:
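Cells: HepG2, transiently transfected with cis-regulated reporter transcription units. Exposure: 24 h. Detection: RT-PCR plus capillary electrophoresis of FAM-labeled fragments. Analysis: bidirectional, DMSO as baseline.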

Assay [18] addresses Retinoic acid receptor alpha (Homo sapiens) (UniProt P10276). As to the kind of experiment: ATG_DR5_RAR_CIS: Attagene CIS-FACTORIAL HepG2 Assay for human Retinoic Acid Receptor Alpha (RARE), DR5 submotif (AID 2282934). Particulars: HepG2 Attagene cis-factorial RARE DR5 reporter, mRNA; actives raise or lower the signal. The method in brief:
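Endpoint fitted in both directions relative to DMSO as negative control. It reflects DR5 cis-element reporter mRNA induction in transiently transfected HepG2 cells, measured 24 h after dosing through RT-PCR and fluorescent capillary electrophoresis.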

The nature of assay [19]: ATG_E_Box_CIS: Attagene CIS-FACTORIAL HepG2 Assay for human Enhancer Box (E-box) (AID 2282936). The following applies: HepG2 E-box cis-reporter transcription, actives raise or lower the signal. The method in brief:
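HepG2 cells transiently transfected with multiplexed cis-element reporter units sensing endogenous transcription factor activity; 24 h compound exposure. Reporter mRNA measured by RT-PCR, 6-FAM primer extension, HpaI digestion and capillary electrophoresis; bidirectional fit versus DMSO.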

Structures are written as SMILES. Inconclusive results are not listed. Calls of active or inactive are those of the source. How the source made its calls, unless noted: active means hit-call score of the fitted dose curve at least 0.9, where 1 is the maximum; inactive means score below 0.9.

Sequence of Transcription factor E2F1 (Homo sapiens) (Q01094 whole entry, looked up): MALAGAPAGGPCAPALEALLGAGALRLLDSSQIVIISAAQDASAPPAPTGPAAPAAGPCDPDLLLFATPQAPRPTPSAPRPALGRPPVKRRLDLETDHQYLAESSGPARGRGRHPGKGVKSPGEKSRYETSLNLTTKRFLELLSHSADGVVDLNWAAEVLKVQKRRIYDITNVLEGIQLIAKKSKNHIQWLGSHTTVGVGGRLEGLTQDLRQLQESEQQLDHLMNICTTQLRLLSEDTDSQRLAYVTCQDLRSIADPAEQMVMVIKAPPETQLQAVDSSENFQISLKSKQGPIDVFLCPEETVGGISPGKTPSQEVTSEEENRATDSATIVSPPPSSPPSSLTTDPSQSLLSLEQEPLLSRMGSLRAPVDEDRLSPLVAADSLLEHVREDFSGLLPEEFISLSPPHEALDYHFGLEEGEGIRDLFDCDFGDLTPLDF
Sequence of Hepatocyte nuclear factor 3-beta (Homo sapiens) (Q9Y261 whole entry, looked up): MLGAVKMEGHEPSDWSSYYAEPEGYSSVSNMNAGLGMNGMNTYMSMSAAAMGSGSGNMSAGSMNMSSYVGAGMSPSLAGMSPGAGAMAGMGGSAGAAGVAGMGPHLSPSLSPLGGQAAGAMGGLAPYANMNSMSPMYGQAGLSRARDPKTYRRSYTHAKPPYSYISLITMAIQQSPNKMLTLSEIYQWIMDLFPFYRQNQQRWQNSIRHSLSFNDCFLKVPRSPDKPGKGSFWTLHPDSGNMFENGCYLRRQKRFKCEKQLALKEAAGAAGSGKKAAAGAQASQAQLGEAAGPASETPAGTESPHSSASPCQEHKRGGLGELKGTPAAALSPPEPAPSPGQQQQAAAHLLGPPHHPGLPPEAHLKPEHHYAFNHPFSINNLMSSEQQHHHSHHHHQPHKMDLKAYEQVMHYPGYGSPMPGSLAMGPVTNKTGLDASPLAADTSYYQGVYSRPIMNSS
Sequence of CCAAT/enhancer-binding protein beta (Homo sapiens) (P17676 whole entry, looked up): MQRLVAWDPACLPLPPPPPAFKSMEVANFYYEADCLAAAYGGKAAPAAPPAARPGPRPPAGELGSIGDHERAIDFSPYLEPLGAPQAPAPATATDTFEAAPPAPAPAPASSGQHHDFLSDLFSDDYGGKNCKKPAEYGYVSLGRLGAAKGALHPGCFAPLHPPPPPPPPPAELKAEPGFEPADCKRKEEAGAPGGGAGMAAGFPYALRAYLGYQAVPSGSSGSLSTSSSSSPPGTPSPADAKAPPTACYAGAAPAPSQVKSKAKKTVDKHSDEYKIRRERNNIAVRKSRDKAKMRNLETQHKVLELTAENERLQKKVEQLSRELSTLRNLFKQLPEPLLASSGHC
Sequence of Retinoic acid receptor alpha (Homo sapiens) (P10276 whole entry, looked up): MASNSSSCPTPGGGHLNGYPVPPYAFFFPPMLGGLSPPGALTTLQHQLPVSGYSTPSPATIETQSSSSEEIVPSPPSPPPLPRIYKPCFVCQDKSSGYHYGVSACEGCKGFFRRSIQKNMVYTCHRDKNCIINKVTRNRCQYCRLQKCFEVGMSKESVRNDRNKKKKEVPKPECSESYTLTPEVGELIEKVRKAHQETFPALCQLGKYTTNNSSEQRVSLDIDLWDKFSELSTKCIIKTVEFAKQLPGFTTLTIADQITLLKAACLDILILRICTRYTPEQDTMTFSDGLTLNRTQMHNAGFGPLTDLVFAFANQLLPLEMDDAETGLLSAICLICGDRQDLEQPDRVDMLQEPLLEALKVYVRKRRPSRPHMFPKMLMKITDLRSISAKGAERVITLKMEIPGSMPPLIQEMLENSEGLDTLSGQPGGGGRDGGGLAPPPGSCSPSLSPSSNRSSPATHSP
Sequence of Aryl hydrocarbon receptor (Homo sapiens) (P35869 whole entry, looked up): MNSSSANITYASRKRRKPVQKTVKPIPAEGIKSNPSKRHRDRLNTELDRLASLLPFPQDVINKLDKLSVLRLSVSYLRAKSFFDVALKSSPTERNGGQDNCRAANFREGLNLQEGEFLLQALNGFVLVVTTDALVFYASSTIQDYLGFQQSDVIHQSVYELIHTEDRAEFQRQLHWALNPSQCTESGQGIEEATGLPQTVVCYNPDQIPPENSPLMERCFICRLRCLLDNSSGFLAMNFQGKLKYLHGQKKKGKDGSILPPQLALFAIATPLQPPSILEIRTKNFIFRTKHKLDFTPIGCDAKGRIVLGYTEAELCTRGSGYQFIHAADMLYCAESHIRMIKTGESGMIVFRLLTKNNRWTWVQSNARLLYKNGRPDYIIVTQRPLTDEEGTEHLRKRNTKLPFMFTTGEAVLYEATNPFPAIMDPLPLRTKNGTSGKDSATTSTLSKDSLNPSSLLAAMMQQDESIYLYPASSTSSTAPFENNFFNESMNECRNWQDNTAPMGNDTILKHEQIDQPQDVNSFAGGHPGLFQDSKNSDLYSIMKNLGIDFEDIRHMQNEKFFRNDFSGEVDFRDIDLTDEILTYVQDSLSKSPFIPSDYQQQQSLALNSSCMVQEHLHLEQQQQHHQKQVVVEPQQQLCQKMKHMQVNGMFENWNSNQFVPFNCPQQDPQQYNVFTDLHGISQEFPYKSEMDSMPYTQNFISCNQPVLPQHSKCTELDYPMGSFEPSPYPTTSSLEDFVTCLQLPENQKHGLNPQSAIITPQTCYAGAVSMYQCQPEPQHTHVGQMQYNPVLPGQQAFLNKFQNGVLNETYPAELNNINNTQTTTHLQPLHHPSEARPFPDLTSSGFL

On to `CC1=CC=C(C(C)C)CC1`, for which the molecule was called inactive in [1], in assay [2], in assay [3], in [4], in [5] and in [6]. Also, the molecule was classed as inactive in assay [7], in assay [8], in assay [9], in [10], in [11] and in assay [12]. Further, the call in assay [13], in assay [14], in assay [15], in assay [16] and in [17] was inactive.
Turning to `Cc1ccc(C)c(OCCCC(C)(C)C(=O)O)c1`, the molecule was called inactive in assay [1], in [2], in assay [3], in assay [4], in assay [5] and in assay [6]. The molecule was called inactive in assay [7], in assay [18], in assay [9], in [19], in assay [10] and in assay [11]. Further, the outcome in [12], in assay [14], in assay [15], in [16] and in [17] was inactive.
`Fc1ccc(Br)cc1`: the outcome in [1], in assay [2], in assay [3], in [4], in assay [5] and in [7] was inactive. Moreover, the molecule was called inactive in [8], in assay [18], in assay [9], in [19], in assay [10] and in assay [11]. For the same molecule, the result in assay [12], in assay [14], in assay [15], in assay [16] and in assay [17] was inactive. In [13], the AC50 was 21.1 µM (active).
Regarding `CCCC(CC)c1ccccc1` (centres undefined), the result in assay [1], in assay [2], in assay [4], in [5], in assay [7] and in assay [8] was inactive. In addition, the molecule was called inactive in assay [18], in [9], in assay [19], in [10], in assay [11] and in [12]. Moreover, the molecule was called inactive in assay [14], in assay [15] and in assay [17]. Besides, the AC50 in assay [3] was 153 µM (active); in assay [6], 167 µM (active); in assay [13] it was 45.1 µM (active).
Consider `CCOC(=O)CC(=O)c1ccccc1`, for which the outcome in assay [1], in assay [2], in assay [3], in assay [4], in assay [5] and in assay [6] was inactive. Also, the molecule was classed as inactive in assay [7], in assay [8], in assay [18], in assay [9], in assay [19] and in [10]. The result in assay [11], in [12], in assay [13], in assay [14], in [15] and in assay [16] was inactive. For the same molecule, the outcome in assay [17] was inactive.
